Data published in the supplement of paper PMC9023506.
Counter-ions that a name gives are not always drawn.

These compounds were tested on Danio rerio larvae (5 dpf) (assay: optomotor response to red moving lines, difference vs DMSO (percentage points (treated minus DMSO)); higher = more of the behaviour than the DMSO vehicle control). Settings: 10 µM; exposure time: 3 h pre-incubation + 3 h imaging.
Description: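 5-dpf wild-type zebrafish larvae were imaged in 96-well plates. They were treated with 190 Tocris FDA-approved drugs at 10 µM (1 µl/ml DMSO) for 3 h before and 3 h during imaging at 28.5 °C, 48 larvae per drug. Automated image analysis gave % time moving and optomotor responses. Values are drug group mean minus DMSO vehicle mean (n=844), in percentage points, for 10 behaviours.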

Row | SMILES | optomotor response to red moving lines
1 | COc1cc(N)c(Cl)cc1C(=O)NC1CCN(CCCOc2ccc(F)cc2)CC1OC (stereo not given) [Cisapride] | -3.64
2 | C/C(O)=C(\C#N)C(=O)Nc1ccc(C(F)(F)F)cc1 [Teriflunomide] | -3.45
3 | CCOC(=O)N1CCC(=C2c3ccc(Cl)cc3CCc3cccnc32)CC1 [Loratidine] | -14.1
4 | CCc1ccc(CCOc2ccc(CC3SC(=O)NC3=O)cc2)nc1 (stereo not given) [Pioglitazone hydrochloride] | -7.97
5 | COc1ccc([C@@H]2Sc3ccccc3N(CCN(C)C)C(=O)[C@@H]2OC(C)=O)cc1 [Diltiazem hydrochloride] | -1.99
6 | NC(=O)c1ncn([C@@H]2O[C@H](CO)[C@@H](O)[C@H]2O)n1 [Ribavirin] | 7.68
7 | CC[C@H](C)C(=O)O[C@H]1C[C@@H](C)C=C2C=C[C@H](C)[C@H](CC[C@@H]3C[C@@H](O)CC(=O)O3)[C@H]21 [Lovastatin] | -6.33
8 | Cc1ccc(-c2cc(C(F)(F)F)nn2-c2ccc(S(N)(=O)=O)cc2)cc1 [Celecoxib] | -3.89
9 | O=C(O[C@@H]1C[C@@H]2C[C@H]3C[C@H](C1)N2CC3=O)c1c[nH]c2ccccc12 [Dolasetron mesylate] | -6.24
10 | Nc1ccn([C@@H]2O[C@H](CO)[C@@H](O)C2(F)F)c(=O)n1 [Gemcitabine hydrochloride] | 12.3
11 | Nc1cccc2c1CN(C1CCC(=O)NC1=O)C2=O (stereo not given) [Lenalidomide] | 6.24
12 | CN1CCN(CCCN2c3ccccc3Sc3ccc(Cl)cc32)CC1 [Prochlorperazine dimaleate] | 4.44
13 | OC(c1cc(C(F)(F)F)nc2c(C(F)(F)F)cccc12)C1CCCCN1 (stereo not given) [Mefloquine hydrochloride] | 8.36
14 | Cc1ccc(O)c([C@H](CCN(C(C)C)C(C)C)c2ccccc2)c1 [Tolterodine L-tartrate] | -0.0985
15 | C[C@H]1O[C@H](O[C@H]2[C@H](O)[C@@H](O)[C@@H](O[C@H]3[C@H](O)[C@@H](O)C(O)O[C@@H]3CO)O[C@@H]2CO)[C@H](O)[C@@H](O)[C@@H]1N[C@H]1C=C(CO)[C@@H](O)[C@H](O)[C@H]1O (stereo not given in full) [Acarbose] | 6
16 | COc1cc2ncnc(Nc3ccc(F)c(Cl)c3)c2cc1OCCCN1CCOCC1 [Iressa] | 1.01
17 | COc1ccccc1OCCNCC(O)COc1cccc2[nH]c3ccccc3c12 (stereo not given) [Carvedilol] | 1.15
18 | C[C@@H]1C[C@H]2[C@@H]3CCC4=CC(=O)C=C[C@]4(C)[C@@]3(F)[C@@H](O)C[C@]2(C)[C@@]1(O)C(=O)CO [Dexamethasone] | -2.54
19 | CN1CC[C@@H](NC(=O)Nc2ccc(C#N)cc2)C[C@@H]1c1nc2ccccc2[nH]1 | -0.356
20 | CNS(=O)(=O)Cc1ccc2[nH]cc(CCN(C)C)c2c1 [Sumatriptan succinate] | -6.18

Row | SMILES | optomotor response to red moving lines
21 | Nc1nc2c(ncn2COCCO)c(=O)[nH]1 [Acyclovir] | 1.94
22 | Cn1cnc([N+](=O)[O-])c1Sc1ncnc2[nH]cnc12 [Azathioprine] | 3.86
23 | O=C(O)CCCc1ccccc1 [Sodium 4-Phenylbutyrate] | 3.33
24 | Cc1ccc(N(CC2=NCCN2)c2cccc(O)c2)cc1 [Phentolamine Mesylate] | 14.5
25 | CNCc1ccc(-c2[nH]c3cc(F)cc4c3c2CCNC4=O)cc1 [Rucaparib camsylate] | 2.5
26 | Cc1ccccc1C(=O)Nc1ccc(C(=O)N2CCCC(O)c3cc(Cl)ccc32)c(C)c1 (stereo not given) [Tolvaptan] | -7.01
27 | COC(=O)C1=C(C)NC(C)=C(C(=O)OC(C)C)C1c1cccc2nonc12 (stereo not given) [Isradipine] | -7.63
28 | Cc1cc2c(s1)Nc1ccccc1N=C2N1CCN(C)CC1 [Olanzapine] | 4.76
29 | CN[C@H]1CC[C@@H](c2ccc(Cl)c(Cl)c2)c2ccccc21 [Sertraline hydrochloride] | 21.6
30 | CCCCc1nc(Cl)c(CO)n1Cc1ccc(-c2ccccc2-c2nnn[nH]2)cc1 [Losartan potassium] | -6.11
31 | CC(CCc1ccc(O)cc1)NCCc1ccc(O)c(O)c1 (stereo not given) [Dobutamine hydrochloride] | 5.06
32 | O=C1CCc2ccc(OCCCCN3CCN(c4cccc(Cl)c4Cl)CC3)cc2N1 [Aripiprazole] | 6.21
33 | O=C(c1ccc(OCCN2CCCCC2)cc1)c1c(-c2ccc(O)cc2)sc2cc(O)ccc12 [Raloxifene hydrochloride] | 3.63
34 | CN(C)CC/C=C1/c2ccccc2COc2ccc(CC(=O)O)cc21 [Olopatadine hydrochloride] | 19
35 | COc1ccccc1Oc1c(NS(=O)(=O)c2ccc(C(C)(C)C)cc2)nc(-c2ncccn2)nc1OCCO [Bosentan] | -14
36 | CC(C)(C#N)c1cc(Cn2cncn2)cc(C(C)(C)C#N)c1 [Anastrozole] | -3.51
37 | Brc1c(NC2=NCCN2)ccc2nccnc12 | 17.8
38 | CN1CCC[C@@H]1CCO[C@](C)(c1ccccc1)c1ccc(Cl)cc1 [Clemastine fumarate] | 16.7
39 | CC(=O)O[C@]1(C(C)=O)CC[C@H]2[C@@H]3C=C(C)C4=CC(=O)CC[C@]4(C)[C@H]3CC[C@@]21C [Megestrol Acetate] | 3.71
40 | COCCc1ccc(OCC(O)CNC(C)C)cc1 (stereo not given) [Metoprolol tartrate] | -1.5
